The list is not random: actives were taken first. Their share in the collection is about 3.4%.
FBW7 activator = human FBW7 E3 ligase activation, primary screen | Q969H0 | AlphaScreen FBW7–phospho-cyclin E peptide binding, activator screen | normalized activity (activation), % at 26.1 µM | 650,000 compounds, 0.13% hits | AID 1259310; in the data active means normalized activity above about 1.9%;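 further: purified mutant Fbw7 with reduced substrate affinity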
MITF primary = inhibitors of human MITF | AID 1259374 | O75030 | AlphaScreen MITF homodimerization, bead proximity signal | inhibition, % at 2.6 µM | 650,000 compounds, 0.91% hits; in the data active means inhibition above about 50%;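 further: 0% = vehicle wells with protein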
Target sequence (O75030 whole entry, looked up): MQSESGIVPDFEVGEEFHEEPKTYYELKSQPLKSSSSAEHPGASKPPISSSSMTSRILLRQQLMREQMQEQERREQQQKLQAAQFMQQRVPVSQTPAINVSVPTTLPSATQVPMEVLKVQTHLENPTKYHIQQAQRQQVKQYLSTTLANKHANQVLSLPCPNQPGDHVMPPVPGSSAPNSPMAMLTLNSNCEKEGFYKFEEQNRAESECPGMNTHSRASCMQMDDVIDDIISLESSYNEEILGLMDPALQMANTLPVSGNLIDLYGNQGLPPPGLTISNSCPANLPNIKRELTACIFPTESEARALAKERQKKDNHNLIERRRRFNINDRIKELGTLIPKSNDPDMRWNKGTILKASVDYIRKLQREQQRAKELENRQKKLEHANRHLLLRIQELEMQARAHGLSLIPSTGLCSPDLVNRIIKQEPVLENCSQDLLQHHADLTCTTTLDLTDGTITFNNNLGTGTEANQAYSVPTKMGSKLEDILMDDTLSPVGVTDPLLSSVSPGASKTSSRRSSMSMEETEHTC
TEAD-YAP inh = TEAD-YAP interaction inhibition | HEK-TIYL cells, TEAD-Gal4/YAP UAS-luciferase luminescence | inhibition, % at 9.12 µM | 640,000 compounds, 1.4% hits | AID 1259422; in the data active means inhibition above about 32%;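 further: 0% = median of test compound wells and 100% = reference inhibitor wells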
GPR151 activ = activates the human receptor GPR151 | PathHunter beta-arrestin GPR151 cells, luminescence | activation, % at 11.2 µM | 650,000 compounds, 1% hits | AID 1508602; in the data active means activation above about 4.9%;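 further: 0% = median of compound wells and 100% = cells with positive control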
Numbers without * were called inactive.

SMILES	FBW7 activator	MITF primary	TEAD-YAP inh	GPR151 activ
COC(=O)c1ccc(N2CCOCC2)c(NS(=O)(=O)c2ccc(OC)cc2)c1	0	7	58*	-1
COc1cccc(-c2nc(CSCC(=O)O)c(C)o2)c1	0	-8	1	-3
CCCOC(=O)C1=C(C)NC2=C(C(=O)CC(c3ccc(OC)c(OC)c3)C2)C1c1cccc(Cl)c1 (stereo not given)	1	8	35*	0
N[C@@H](Cc1ccccc1)c1nc2ccc(-c3ccncc3)cc2c(=O)[nH]1	-1	18	61*	0
C[C@H]1C(=O)N(C)CCN1C(=O)c1cc(COc2cccc3cnccc23)on1	0	-10	36*	2
O=[N+]([O-])c1cccc(-c2nc(-c3ccccc3Cl)no2)c1	2.1*	6	-11	0
COCCOC(=O)c1c(C)oc2cc(C)c(NS(=O)(=O)c3cccs3)cc12	0	11	21	3
COc1ccc(CNc2nccn3c(-c4cccc5ccccc45)cnc23)cc1	2.2*	4	-8	1
O=C1CCCN1CCCNc1nc(Nc2ccc3ncccc3c2)nc2c1ncn2-c1ccsc1	0	11	52*	0
COc1cc(Nc2nc(-c3ccc(C(N)=O)cc3)nc3c2ncn3-c2ccsc2)cc(OC)c1OC	0	10	54*	0
Cc1cccn2cc(COc3ccc(Cl)cc3)nc12	0	11	-48	0
CC(=O)NCCNC(=O)c1cccc(N(C)C)c1	0	-11	0	-2
O=C(CSc1cccc[n+]1[O-])N1CCCCCC1	0	2	2	2
CC(=O)Nc1cc(-c2ccccc2)nn1Cc1ccc(Cl)cc1	0	1	0	1
O=C(N/N=C/c1ccccc1Cl)c1ccc(=O)[nH]n1	0	13	-2	-2
COc1ccc(NC(=O)COc2ccc(/C=N/NC(=S)NC(C)C)cc2OC)cc1	0	6	33*	-1
CC(=O)Oc1ccc(C2Nc3c(C(=O)O)ccc([N+](=O)[O-])c3C3C=CCC32)cc1 (stereo not given)	-1	19	-2	-1
CCOC(=O)c1nn(-c2ccc(C)cc2)c(=O)c2c(NC(=O)COC)scc12	0	-3	1	0
Cc1nc2c(-c3ccc(Cl)cc3)cnn2c(N)c1-c1ccccc1	0	14	89*	-2
NS(=O)(=O)c1cc(C(=O)NCCOc2ccc(Cl)cc2)c(Cl)cc1Cl	0	-7	37*	-1
CC1CCCN(c2ncnc3c(-c4ccccc4)nsc23)C1 (stereo not given)	0	0	80*	1
COc1cc(C(=O)N/N=C/c2ccc(OC)c(OC)c2C(=O)O)cc(OC)c1OC	0	-5	67*	1
CC(C)n1cnc2c(NCc3nc4ccccc4[nH]3)nc(Nc3ccc(C(F)(F)F)cc3)nc21	0	-16	56*	0
O=C(NCc1ccc(C(=O)NCCc2ccccn2)cc1)Nc1ccc(-c2cn[nH]c2)cc1	1.9*	26	3	1
Cc1cccc(NS(=O)(=O)c2ccc(NC(=O)c3ccc([N+](=O)[O-])cc3)cc2)c1	0	-7	35*	3
SMILES	FBW7 activator	MITF primary	TEAD-YAP inh	GPR151 activ
CCOC(=O)c1sc(C)c(C(=O)NC2CCCCC2)c1N	0	12	-23	-2
O=S(=O)(c1ccc2c(c1)N=Cc1c(F)cccc1O2)N1CCOCC1	0	-11	45*	0
CCCCN1/C(=C/c2cccc[n+]2C)Sc2cc(NC(C)=O)ccc21	0	26	6	1
COc1cccc(C2N(c3ccc(C)cc3)N=C(C(C)=O)N2c2cccc(C)c2)c1OCc1ccccc1 (stereo not given)	0	3	68*	2
S=C(c1cn(Cc2ccc(Cl)cc2)c2ccccc12)N1CCCC1	0	10	4	-1
CCOC(=O)N1CCN(Cc2nc3c(c(=O)[nH]c(=O)n3C)n2Cc2cccc(C)c2)CC1	0	5	-7	0
CN1C(=O)N(C)C2(c3ccccc3)Nn3c(s/c(=C\c4cc5c(cc4Br)OCO5)c3=O)=NC12c1ccccc1 (stereo not given)	1	14	-7	0
Cc1cc(NC(=O)CN2CCN(c3cccc(Cl)c3)CC2)no1	0	-4	1	2
Cc1ccc(-n2ncc3c(SCC(=O)NC(C)C)ncnc32)c(C)c1	0	2	0	1
COc1ccc(S(=O)(=O)N(C2=NCCCS2)c2ccccc2OC)cc1OC	1	7	8	-1
COc1cc(/C=C(\C#N)c2nc3ccccc3[nH]2)c(Br)cc1O	1	21	41*	-2
Clc1cccc(-c2cnc3ccc(NC4CCOCC4)nn23)c1	0	-11	34*	0
Brc1cccc(OCCCCN2CCNCC2)c1	0	48	0	0
C/C(=N\N=C\c1cccs1)c1nnn(-c2nonc2N)c1C	0	-4	-49	0
O=C(c1ccc(S(=O)(=O)c2ccccc2Cl)c([N+](=O)[O-])c1)N1CCN(Cc2ccccc2)CC1	0	8	33*	2
Cc1ccc(C2C3=C(Nc4c2c(=O)[nH]c(=O)n4C)c2ccccc2C3=O)cc1 (stereo not given)	0	-2	1	-1
O=C(NC(c1ccccc1)c1ccccn1)c1ccc([N+](=O)[O-])cc1 (stereo not given)	0	5	4	1
CCCCC(C(=O)O)N1C(=O)/C(=C\c2ccc(C)o2)SC1=S (stereo not given)	-1	26	7	0
COc1ccc(NS(=O)(=O)c2ccc(NC(=O)c3cccc([N+](=O)[O-])c3)cc2)cc1	0	3	33*	0
CCCCc1ccc(-c2nc(Nc3ccc(C(F)(F)F)cc3)c3ccccc3n2)cc1	0	-8	38*	0
O=C(O)CCCn1c(=O)oc2ccccc21	2	4	-2	0
Cc1cc(C2=NNC(=Nc3ccccc3)SC2)c(C)n1CC1CCCO1 (stereo not given)	0	7	54*	0
Nc1nc(Nc2ccc(N3CCOCC3)cc2)cc(Nc2cnccn2)n1	0	-23	61*	-1
O=C(COc1ccccc1)N/N=C\c1ccc(O)cc1	2.1*	14	7	-1
Cc1cc(/C=C(/C#N)c2nc3ccccc3[nH]2)c(C)n1-c1cccnc1	0	3	59*	3
SMILES	FBW7 activator	MITF primary	TEAD-YAP inh	GPR151 activ
CN(Cc1ccccc1)Cc1cccnc1	0	40	12	3
Cc1ccc(/C=C2\C(=O)NC(=S)N(c3cccc(Cl)c3)C2=O)o1	0	4	0	0
CCOC(=O)CNC(=O)C(Cc1ccccc1)NC(=O)OCc1ccccc1 (stereo not given)	0	-5	4	0
CC(=O)c1cccc(-c2cnn3c(NCCc4ccccn4)ccnc23)c1	0	11	-37	0
CNC(=O)c1ccccc1Nc1cc(NCc2ccccc2)ncc1C(F)(F)F	0	18	22	1
COCCCNc1nccn2c(-c3cccc(NC(C)=O)c3)cnc12	0	17	90*	-5
COc1cc([C@@H]2[C@@H](C(=O)c3ccccc3)N3c4ccc(Cl)cc4C=C[C@@H]3C2(C#N)C#N)cc(OC)c1OC	0	0	-8	1
CCCCC1CN(CC(=O)NCCc2nc(-c3cccnc3)n[nH]2)Cc2ccccc2O1 (stereo not given)	0	1	9	0

Screening data as filed in PubChem.
